Experimental data from PubChem BioAssay AID686971 (National Center for Advancing Translational Sciences (NCATS), 2013).
Screen size: about 360,000 compounds; about 7,500 (2.1%) were called active. Roughly 8% stayed inconclusive and do not appear here. Calls follow the shape of the dose curve; as a rule, active = well fitted cell-killing curve with a large enough effect; inconclusive = small, poorly fitted or top-dose-only effect, or effect the other way, or another doubt; inactive = no such curve, though single readings can be large or run the other way. The entries come from a sample that favours actives as a whole. A call without a number means that no potency is given here.

Experiment: qHTS for induction of synthetic lethality in tumor cells producing 2HG: qHTS for the HT-1080-IDH1KD cell line
Conditions: HT-1080 IDH1 knockdown viability, ATP luminescence, 48 h; series mostly up to 46.1 µM
Outline: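 IDH1KD HT-1080 cells, 750/well, RPMI + 5% FBS; compound pinned after 2 h settling; 48 h, 37 °C; CellTiter-Glo luminescence; % activity normalised to DMSO and no-cell wells; curves fitted, classed by r2 and efficacy.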
Potency is read from the fitted curve at half-maximal effect.

SMILES	Potency
CCNC(=S)Nc1ccc(OC(F)(F)F)cc1	inactive
Cc1ccc(S(=O)(=O)NC2CCCCCC2)cc1	inactive
Clc1ccc2nc(-c3ccccc3)nc(C(Cl)Cl)c2c1	7.31 µM (active)
CCCC(O)(CCC)C(=O)NN(C(=O)CCl)c1cccc(C)c1	5.17 µM (active)
CCOC(=O)c1cc(-c2sc(NC(=O)c3ccccc3)nc2C)n(CCO)n1	inactive
COc1ccc(-c2cc3c(c4c2ccn4C)C2CCC3C2)cn1 (configuration not stated)	inactive
O=C(NC1CCCC1)C1c2ccccc2OCC(=O)N1CC(F)(F)F (configuration not stated)	inactive
O=C(CN1C(=O)NC2(CCc3ccccc32)C1=O)NC1CCCCC1 (configuration not stated)	inactive
CC(C)(O)C#Cc1ccc(CN2CCC(CO)(CCc3ccccc3)CC2)cc1	inactive
Cc1ccc(Nc2nc(-c3ccc(O)cc3O)cs2)nc1	1.84 µM (active)
Cc1cccc(NC(=O)c2nc(S(=O)(=O)Cc3ccccc3)ncc2Cl)c1	6.51 µM (active)
COc1ccc(CN2C(=O)C(CC(=O)NCCCCc3ccccc3)CC(C(=O)N3CCOCC3)=C2C)cc1 (configuration not stated)	inactive
CC(C)n1ncc2c(C(=O)N3CCN(Cc4cccs4)CC3)cc(C3CC3)nc21	inactive
O=C(NCCc1ccccc1)c1cccc(NC(=O)c2ccccc2)c1	inactive
O=C1C=C(NS(=O)(=O)c2ccccc2)C(=O)c2ccccc21	inactive
CC(C)Oc1cc(F)ccc1-c1cc(C(=O)Nc2ccc(F)cc2)[nH]n1	inactive
COc1ccccc1NC1=NC(c2ccc(Cl)cc2)N=C(N)N1 (configuration not stated)	5.62 µM (active)
CC(C)NC(=O)N1Cc2cc(C(=O)NCC(F)(F)F)nc(-c3cccc(-c4cc5ccccc5o4)c3)c2[C@@H]1CCO	inactive
Cc1ccc(N(Cc2cc(=O)[nH]c3ccccc23)C(=O)CCl)cc1	20.6 µM (active)
COc1ccc(-c2cc(C(=O)NCCCN3CCOCC3)no2)cc1	inactive
C[C@H](CO)N1C[C@H](C)[C@@H](CN(C)S(=O)(=O)c2ccc(F)cc2)OCc2cnnn2CCCC1=O	inactive
Cc1c(CN2CCC(CO)(CCOc3ccccc3)CC2)[nH]c2ccc(Cl)cc12	23.1 µM (active)
COC(=O)[C@]12CCCCC=C1N(Cc1ccco1)C(=O)[C@H](CC(=O)NCC1CCCCC1)C2	inactive
Cc1ccccc1S(=O)(=O)NC(=O)C1(C)CCN1C(=O)Cc1ccc(Cl)cc1Cl (configuration not stated)	inactive
CCOC(=O)N(C)c1c(CC)nc2c(OCc3ccccc3C(=O)OC)cccn12	inactive
CN(C)CCN1CCN(c2cc(-c3cccc(Cl)c3)nc3ccnn23)CC1	inactive

SMILES	Potency
COc1ccc2nc(/N=C(\N)NC(=O)Nc3ccccc3)nc(C)c2c1	inactive
CCCC(=O)Nc1nc2ccc(NC(=O)c3c(F)c(F)c(OC)c(F)c3F)cc2s1	0.651 µM (active)
O=[N+]([O-])c1ccc(C(S(=O)(=O)Cc2ccccc2)S(=O)(=O)Cc2ccccc2)cc1	inactive
CCC1(C)Cc2c(sc3[nH]c(=S)n(Cc4ccccc4)c(=O)c23)CO1 (configuration not stated)	14.6 µM (active)
Cc1ccc(C)c(OCC(=O)NNC(=O)C2CCC2)c1	inactive
Cc1ccc(S(=O)(=O)N[C@H](CO)C(C)C)cc1	inactive
C/C(CC1CC(C)(C)OC1=O)=N/Nc1nc(-c2ccccc2)cs1 (configuration not stated)	inactive
Cc1ccc(-c2nn(-c3ccccc3)cc2C(=O)Nc2cccc(S(=O)(=O)N3CCOCC3)c2)cc1	inactive
Cc1ccc(-c2nc3ccc(Cl)cn3c2Cc2ccccc2)cc1	inactive
COc1ccc(-c2[nH][nH]c(=O)c2NC(=O)c2ccc([N+](=O)[O-])cc2)cc1	inactive
Cc1cc(S(=O)(=O)Nc2ccc(C(=O)NCC(c3ccco3)N3CCCC3)cc2)ccc1F (configuration not stated)	inactive
COCCSc1nnc(NC(=O)CCS(=O)(=O)Cc2ccccc2)s1	inactive
CSc1ncccc1C(=O)N1CCCC(Nc2ccc(F)c(F)c2)C1 (configuration not stated)	inactive
CC1CCCC(C)N1C(=O)COC(=O)c1ccccc1C(=O)c1ccccc1 (configuration not stated)	inactive
Nc1ncnc2c1ncn2[C@@H]1O[C@H](CNC(=O)[C@H](N)Cc2cccnc2)[C@@H](O)[C@H]1O	inactive
Cc1ccc(NNC(=O)C2CCC2)cc1C	7.31 µM (active)
Cc1cccc(C(=O)NC2CCN(CC(=O)Nc3cccc(Cl)c3)CC2)c1	inactive
CN(C)C1CN(Cc2cn(Cc3ccccc3)nn2)S(=O)(=O)C1 (configuration not stated)	inactive
COC(=O)C1(C(=O)OC)C/C=C\CN(S(=O)(=O)c2ccccc2[N+](=O)[O-])CCC1	inactive
O=C(COC(=O)CCc1c[nH]c2ccccc12)Nc1cccc(Cl)c1	inactive
CC1(C)CC(=O)C=C(c2ccccc2CO)C1=O	inactive
CCn1cc(CN2CCC(C(=O)Nc3cccc(-c4cccc(Cl)c4)c3)CC2)c(C)n1	20.6 µM (active)
C/C(=N\NC(=S)NCc1ccccc1)c1ccc(Cl)cc1	inactive
O=C(CCCN1CCc2[nH]c3ccc(F)cc3c2C1)c1ccc(F)cc1	20.6 µM (active)
CCOc1ccc(CCN2C(=O)c3cccnc3C2=O)cc1OCC	inactive
CCC(c1nc2ccccc2[nH]1)n1c(=O)c(-c2cccs2)nc2ccccc21 (configuration not stated)	inactive

SMILES	Potency
CCOc1ccc(Cl)cc1-c1cc(C(=O)NCc2cccs2)[nH]n1	inactive
O=C(/C=C/Sc1ncn[nH]1)c1ccc(Cl)cc1	5.8 µM (active)
Nc1c(-c2ccccc2)nnn1Cc1ccccc1	inactive
COc1ccccc1-n1nnnc1SCC(=O)NC(=O)Cc1ccccc1	inactive
CC1CCCN(S(=O)(=O)c2ccc(C(=O)Nc3nnc(-c4ccncc4)o3)cc2)C1 (configuration not stated)	inactive
COC(=O)C[C@H]1C[C@@H]2c3cc(N(C)C)ccc3O[C@@H]2[C@H](CO)O1	inactive
Cc1[nH]n(-c2ccc([N+](=O)[O-])cc2)c(=O)c1C=NCCN1CCN(C(=O)c2ccccc2F)CC1	inactive
COc1ccc(-c2c(C#Cc3ccccc3)c3ccccc3n2C)cc1	inactive
Cc1cc2nc(-c3ccc(F)cc3)c(Cc3ccsc3)n2c(C)c1Br	inactive
CC(OC(=O)c1ccc2ccccc2n1)C(=O)c1ccccc1 (configuration not stated)	inactive
CC(=O)c1ccc(OCC(=O)N(C)C2CCS(=O)(=O)C2)cc1 (configuration not stated)	inactive
CC(C)(C)CC(C)(C)NCC(O)COCCOc1ccc(Br)cc1 (configuration not stated)	20.6 µM (active)
CCc1ccccc1NC(=O)[C@@H]1CCC(=O)N1C1OC(=O)c2c1ccc(OC)c2OC (some centres not stated)	inactive
COc1ccc(S(=O)(=O)N2CCC(C(=O)NCCC(=O)Nc3ccccc3OC)CC2)cc1	inactive
CCOC(=O)[C@]12CCCC=C1N(CCC1=CCCCC1)C(=O)[C@H](CC(=O)N1CCN(C(=O)c3ccco3)CC1)C2	inactive
COc1cc2nc(N3CCCN(C)CC3)nc(NC3CC3)c2cc1OC	inactive
COCCNc1ncnc2c1ncn2[C@H]1CN(Cc2ccc(OC)cc2)C[C@@H](CO)O1	inactive
CN(C)CCCN(C(=O)c1ccc(S(=O)(=O)N2CCCCCC2)cc1)c1nc2ccc(Br)cc2s1	16.4 µM (active)
Fc1ccc2[nH]c3c(N4CCN(Cc5ccc6c(c5)OCO6)CC4)ncnc3c2c1	23.1 µM (active)
CC(C)NC(=O)Nc1ccc2c(c1)C(=O)N([C@H](C)CO)C[C@H](C)[C@@H](CN(C)Cc1ccc(C(F)(F)F)cc1)OCCCC[C@@H](C)O2	inactive
COC(=O)C(Cc1c[nH]c2ccccc12)NC(=O)CCNC(=O)c1ccco1 (configuration not stated)	inactive
CC(=O)NC(Cc1c[nH]c2ccccc12)C(=O)O (configuration not stated)	inactive
CCC(=O)N1CCN(c2ccccc2NC(=O)COc2cccc(C)c2C)CC1	inactive
CS(=O)(=O)Nc1cccc(-c2cn3ccccc3n2)c1	inactive
Cc1cc(Nc2ccc(C)c(C)c2)n2ncnc2n1	inactive
Cc1ccc2nc(/C(C#N)=C\c3ccc(OC(=O)c4cccs4)cc3)[nH]c2c1	7.94 µM (active)

SMILES	Potency
c1ccc(C(c2ccccc2)N2CCN(Cc3nnnn3C3CCCCC3)CC2)cc1	inactive
CSc1ncnc2c1ncn2CCCNCC1CCCCC1	inactive
COc1ccc(S(=O)(=O)N(C)C[C@H]2OCc3cnnn3CCCC(=O)N([C@H](C)CO)C[C@H]2C)cc1	inactive
Cc1ccc(NC(=O)c2ccco2)cc1	inactive
CCN1CCN(CC(=O)Nc2sc3c(c2C#N)CCC3)CC1	inactive
O=C(COC(=O)c1cccc(Cl)c1Cl)NC1CCCCCC1	inactive
COc1ccc(OC)c(CN2C(=O)CCC2(C)c2nnnn2Cc2ccccc2)c1 (configuration not stated)	inactive
Cc1ccc(C(=O)N/C(=C/c2ccc(-c3cccc([N+](=O)[O-])c3)o2)C(=O)NCCCN(C)C)cc1	14.6 µM (active)
CC(=O)c1ccc(-c2cnc3c(NC=O)cc(-c4cccc(NS(C)(=O)=O)c4)cn23)cc1	8.2 µM (active)
COc1ccc(CC(=O)NC2CCSc3ccccc32)cc1OC (configuration not stated)	inactive
CCOc1cc(/C=N/NC(=O)c2c(C)nc3ccc(Cl)cn23)ccc1O	inactive
CN(Cc1ccc(C(F)(F)F)cc1)C(=O)[C@H]1O[C@@H](n2cnc3c(N)ncnc32)[C@H](O)[C@@H]1O	inactive
CCOc1ccc(NS(=O)(=O)c2ccc(C(=O)NCC3CCCO3)cc2)cc1 (configuration not stated)	inactive
O=C(N/N=C/c1ccccc1O)/C(=C/c1ccccc1)CCO	3.26 µM (active)
CCOC(=O)C1CCN(C(=O)Nc2ccc(C)c(Cl)c2)CC1	inactive
Nn1cnnc1N/N=C/c1cc([N+](=O)[O-])c(Cl)cc1Cl	inactive
Cc1nnc(NC(=O)CCCOc2ccccc2)s1	inactive
COc1ccccc1-n1nnnc1S(=O)(=O)Cc1ccc(Cl)cc1	16.4 µM (active)
CCOC(=O)c1cc(-c2sc(NC(=O)c3ccccc3)nc2C)n(-c2ccc(Br)cc2)n1	inactive
Nc1nc(CSc2nnnn2-c2ccccc2)nc(Nc2ccccc2)n1	inactive
CCOC(=O)C1CCN(CCC(=O)Nc2cccc(C)c2)CC1	inactive
N#CCCC(C#N)(c1cccnc1)N1CCOCC1 (configuration not stated)	inactive
O=C(NN=Cc1ccccc1)c1ccccc1	inactive
O=C(Nc1ccc(F)cc1)c1ccc(S(=O)(=O)NCc2cccnc2)cc1	inactive
